# In the library only some 19% were active in any assay of this set; here they are far more common.
# DT40 TDP1 CPT: qHTS for Inhibitors of human tyrosyl-DNA phosphodiesterase 1 (TDP1): qHTS in cells in presence of CPT; hit rate 12% among 420,000; Potency, µM (top dose mostly 46.2 µM), for the others: at the highest dose activity change, negative = growth inhibition, most hits filed as inhibitors; chicken DT40 Tdp1-/-;hTDP1 cells + 20 nM CPT, ATP luminescence, 48 h; AID 686979, 2013; also: potency is read from the fitted curve at half-maximal effect; nearly all actives have a fitted effect of over 55% in size
#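 Chicken DT40 Tdp1-/- cells stably complemented with human TDP1 were seeded at 400 cells/well in medium containing 20 nM camptothecin, exposed to pin-transferred compounds, and grown at 37 °C for at least 48 hr. Viability was read as ATP luminescence.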
# DT40 TDP1 no CPT: qHTS for Inhibitors of human tyrosyl-DNA phosphodiesterase 1 (TDP1): qHTS in cells in absence of CPT. DT40 Tdp1-/- hTDP1 cells, no CPT, ATP luminescence, 48 h. Potency, µM (series often up to 46.2 µM), for the others: top-dose activity change, negative = growth inhibition, hits mostly inhibitors. hit rate 15% among 420,000. AID 686978, 2013; also: potency is read from the fitted curve at half-maximal effect; nearly all actives have a fitted effect of over 55% in size
#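 DT40 Tdp1-/-;hTDP1 cells, no CPT (DMSO vehicle only), 400 cells/well; compounds pin-transferred; ≥48 hr, 37 °C; CellTiter-Glo 30 min RT dark, luminescence read.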
# ELG1 repair inh: qHTS screen for small molecules that inhibit ELG1-dependent DNA repair in human embryonic kidney (HEK293T) cells expressing luciferase-tagged ELG1 | HEK293T ELG1-luciferase reporter, luminescence, 16 h; DNA damage induced by 5-fluorouridine | Potency, µM (highest dose often 46.1 µM), for inactives: at the highest dose activity change, negative = inhibition, usual class: inhibitors | hit rate 2.3% among 330,000 | AID 504467, 2011; also: potency is read from the fitted curve at half-maximal effect; nearly all actives have a fitted effect of over 55% in size
#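 Overnight (16 hr) co-exposure of 2,000 cells/well to 5-fluorouridine and compound at 37 °C preceded detection. Luciferase was quantified via ONE-Glo luminescence; loss of signal denotes inhibition.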
# IL-1B inflam inh: qHTS for Inhibitors of Inflammasome Signaling: IL-1-beta AlphaLISA Primary Screen | THP-1 LPS/ATP IL-1B secretion, AlphaLISA, 16 h; active compounds read low | activity change, % at 57.5 µM | hit rate 4.7% among 360,000; in the data active = activity change below about -50%; inconclusive = mostly about -30% to -49%
#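 Secreted IL-1B measured by AlphaLISA bead assay after 16 h compound exposure of THP-1 cells; compounds (final up to 57.5 uM) added 1 h before LPS (250 ng/mL) and ATP (1.25 mM) stimulation; lower signal means less secretion.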
# Giardia killer: Small Molecules that selectively kill Giardia lamblia: qHTS; Giardia lamblia trophozoite viability; activity change, % at 7.66 µM, hits read low; hit rate 0.15% among 340,000; AID 540267, 2011; in the data active = activity change below about -80%; inconclusive = between about -30% and that limit;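 also: parasites exposed to compound for two days anaerobically before the ATP read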
#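 Media and compound were dispensed first, then trophozoites at 100 cells/well; plates sat 48 hrs at 37 deg C without oxygen before ATP luminescence reagent was added and read after 15-30 min at room temperature.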
# TDP1 inh: qHTS Assay for Inhibitors of Tyrosyl-DNA Phosphodiesterase (TDP1); recombinant TDP1, AlphaScreen DNA substrate cleavage; hit rate 0.28% among 350,000; Potency, µM (doses to about 130 µM), inactives show at the top dose activity change, negative = inhibition, usual class: inhibitors; Tyrosyl-DNA phosphodiesterase 1 (Homo sapiens), Q9NUW8; AID 485290, 2010; also: potency is read from the fitted curve at half-maximal effect; nearly all actives have a fitted effect of over 40% in size
# Target sequence (Q9NUW8 whole entry, looked up): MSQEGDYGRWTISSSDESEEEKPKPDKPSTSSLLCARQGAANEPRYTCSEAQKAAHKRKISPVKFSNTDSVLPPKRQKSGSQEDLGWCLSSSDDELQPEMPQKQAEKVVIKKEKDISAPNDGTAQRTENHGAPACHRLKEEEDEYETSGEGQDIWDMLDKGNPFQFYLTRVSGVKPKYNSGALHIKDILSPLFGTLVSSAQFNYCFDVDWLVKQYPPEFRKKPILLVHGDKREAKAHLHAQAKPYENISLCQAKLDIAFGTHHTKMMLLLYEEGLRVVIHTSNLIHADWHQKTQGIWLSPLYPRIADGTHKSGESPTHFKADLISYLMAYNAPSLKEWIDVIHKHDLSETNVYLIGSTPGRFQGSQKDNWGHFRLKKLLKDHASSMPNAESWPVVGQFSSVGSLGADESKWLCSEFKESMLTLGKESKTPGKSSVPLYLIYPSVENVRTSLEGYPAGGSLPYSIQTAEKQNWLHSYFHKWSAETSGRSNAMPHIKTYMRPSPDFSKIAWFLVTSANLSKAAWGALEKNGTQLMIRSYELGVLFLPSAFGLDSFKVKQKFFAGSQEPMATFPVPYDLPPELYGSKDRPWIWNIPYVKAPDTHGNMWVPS
#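 Steps: enzyme plus compound, 15 min RT; add biotin/phosphotyrosine-FITC oligonucleotide (15 nM final), react 5 min; add donor/acceptor beads (10 ug/ml final), 10 min; read AlphaScreen. Tdp1 at 1 nM final.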
# Starred values were filed as active, the others as inactive; ? = inconclusive; / = not tested or not shown; [ ] = another dose, or the depositor's remark. Unless noted, calls follow the shape of the dose curve; as a rule, active = well fitted curve in the direction sought with a large enough effect; inconclusive = small, poorly fitted or top-dose-only effect, or another doubt; inactive = no such curve, though single readings can be large; an effect the other way counts as inactive or inconclusive. % is scaled to controls: 0 for no effect and ±100 for the full control effect.
SMILES,DT40 TDP1 CPT,DT40 TDP1 no CPT,ELG1 repair inh,IL-1B inflam inh,Giardia killer,TDP1 inh
COc1ccccc1-n1cc(-c2ccc(C)cc2)[nH]c1=S,3.66µM*,4.11µM*,?,13.4,-0.4,/
CCCN1CNc2c(c(=O)[nH]c(=S)n2CCc2cccs2)C1,-25.8%,-13.4%,/,/,-7.3,-1.7%
CCOC(=O)C1CCN(C(=O)c2sc3nc(-c4ccccc4)cn3c2C)CC1,?,18.4µM*,?,9.8,0.2,5.1%
CCOc1ccc(C(=O)Nc2nnc(C3=COCCO3)o2)cc1,?,?,0.0%,-18.1,-5.6,1.9%
CCCN(CC(=O)Nc1ccccc1Br)CC(=O)Nc1ccc(F)c(F)c1F,?,?,?,?,17.4,0.6%
CC(=O)Nc1ccc(C(=O)NNC(=O)c2csc(N3CCOCC3)n2)cc1,?,7.31µM*,/,-28.2,/,/
CN(C)c1ccc(C=c2c3cc([N+](=O)[O-])ccc3n3c2cc(-c2ccccc2)[n+]3C)cc1,2.91µM*,2.59µM*,/,-115.0*,-11.0,/
O=[N+]([O-])c1cc([N+](=O)[O-])c(Oc2cc(Cl)cc(Cl)c2)cc1NN1CCCCC1,-18.0%,10.6%,?,11.2,-26.2,/
Cc1cccc(NC(=O)CSc2nnnn2-c2cccnc2)c1,-24.6%,-15.8%,?,12.4,8.2,2.0%
O=C(C[n+]1ccccc1Cl)c1ccc(O)c(O)c1,-0.5%,-19.1%,/,/,/,/
COC(=O)CCC(=O)c1oc2ccc(Cl)cc2c1NC(=O)CCCN1C(=O)c2ccccc2C1=O,-8.3%,-8.6%,4.61µM*,22.5,-10.0,4.0%
CCOC(=O)N1CCC(NS(=O)(=O)c2ccc(C)c(Cl)c2)CC1,?,6.51µM*,16.4µM*,34.0,8.4,4.1%
Cc1ccc(NC(=O)C2CCCN2c2nn3c(=O)cc(C)nc3s2)cc1 (stereo not given),0.5%,?,0.7%,14.1,1.3,/
O=C(O)COc1ccc(/C=C/C(=O)c2ccc3ccccc3c2)cc1,14.7%,0.1%,0.0%,-99.4*,-7.1,4.8%[0.0935 µM]
Cc1onc(-c2ccccc2Cl)c1C(=O)Nc1cccc(-c2cn3cccnc3n2)c1,?,16.4µM*,?,0.0,6.3,4.5%
COc1ccc(S(=O)(=O)c2cn(Cc3ccccc3)c3ccc(OC)cc3c2=O)cc1,11.6µM*,25.9µM*,/,/,/,3.8%
Cc1nc(N2CCOCC2)c2nc(-c3ccccc3)n(CCCN3CCOCC3)c2n1,/,/,/,/,/,2.7%
Cc1cccc(C)c1NC(=O)CN(C)CC(=O)N1CC(=O)Nc2ccccc21,10.5%,-3.9%,-9.8%,29.5,-2.3,2.0%
CC1CCCCC12NC(=O)N(CC(=O)N1CCc3ccccc3C1)C2=O (stereo not given),0.3%,-0.7%,-3.7%,-7.3,-17.2,-1.6%
O=C(NCCc1cccs1)C1CC(c2c(Cl)cccc2Cl)=NO1 (stereo not given),4.11µM*,7.31µM*,?,0.4,-24.1,-2.0%
COc1ncc2nc(-c3ccc(Cl)cc3)c(=O)n(Cc3cccs3)c2n1,-7.6%,-23.4%,/,/,/,/
NC(=O)c1c(-c2ccccc2)oc2ccc(O)cc12,-22.7%,-13.6%,?,0.0,-5.8,6.9%
C#CCOCCOCCOCCNc1nc(N2CCN(C(=O)CCCCCCCCCCNC(=O)Cn3cc(C[C@@H](C)O)nn3)CC2)nc(N2CCN(C(=O)CCCCCCCCCCNC(=O)[C@H](CCCN=C(N)N)n3cc(C[C@@H](C)CC)nn3)CC2)n1,?,16.4µM*,-27.9%,-96.9*,-1.0,8.8%
CCN1CCN(c2ccc(NC(=O)c3cccnc3)cc2Cl)CC1,-8.2%,-22.7%,7.2%,6.4,-23.2,2.1%
O=c1[nH]nc(Cc2ccc(Cl)cc2Cl)c2ccccc12,-27.7%,-60.9%,-18.0%,-10.4,9.1,3.9%
SMILES,DT40 TDP1 CPT,DT40 TDP1 no CPT,ELG1 repair inh,IL-1B inflam inh,Giardia killer,TDP1 inh
CC1CCCCN1c1nc(-c2ccncc2)nc2ccccc12 (stereo not given),?,18.4µM*,-35.3%,-14.0,-7.7,2.0%
CCOc1ccc(NC(=O)CN(c2ccccc2OCC)S(=O)(=O)c2ccccc2)cc1,?,18.4µM*,/,/,/,1.9%[2.28 µM]
Cn1c(=O)[nH]c2cc(-c3noc(-c4ccc(Br)cc4)n3)ccc21,-10.4%,-7.7%,/,/,/,-1.1%
O=C(COC(=O)C1(c2ccccc2F)CCCC1)NCc1ccc2c(c1)OCO2,?,?,?,-72.7*,-16.8,5.4%
CN(C)c1ccc(-c2nnn(CC(=O)N3c4ccccc4CCc4ccccc43)n2)cc1,?,16.4µM*,3.5%,-1.9,0.8,7.7%
O=C(NCc1cccnc1)c1ccc(COc2ccc3c(c2)CCC3)o1,18.4µM*,?,?,-21.5,3.3,8.0%
COc1cccc(NS(=O)(=O)c2ccc(Br)s2)c1,-2.7%,-22.5%,2.5%,4.4,-15.3,2.2%
CCC(C)[C@@H](NC(=O)OC(C)(C)C)c1nnc(S(=O)(=O)Cc2cccc(C)c2)o1 (stereo not given in full),2.06µM*,4.61µM*,?,-116.0*,0.6,3.8%
Cc1cccc(C)c1NC(=O)CN1C(=O)c2cccc3cccc1c23,?,-13.0%,/,/,/,1.9%
Cc1ccc(/C=N\NC(=O)CNC(=O)C23CC4CC(CC(C4)C2)C3)o1,-0.7%,-9.3%,9.7%,-16.9,-3.6,2.4%
COc1cccc(C2=NOC(C(=O)NCc3ccco3)C2)c1 (stereo not given),9.2µM*,13µM*,41.5%,2.3,-8.2,6.7%
COc1ccccc1CNC(=O)c1ccc(OCc2c(C)noc2C)c(OC)c1,3.9%,-20.1%,/,-11.6,-3.3,2.0%
CN(C)CCNC(=O)c1cccc2ccc(-c3ccc(-c4ccccc4)cc3)nc12,?,?,/,-57.3*,-20.3,/

# Assay outcomes: PubChem, National Center for Advancing Translational Sciences (NCATS)
